Experimental data reported in PubChem BioAssay AID1159580 (chemical genetic matrix, 2015).
About 2,000 (36%) of roughly 5,500 compounds were called active. Not shown: some 18% with an inconclusive outcome. No stated cut-off is given here; in the data, active means normalized growth mostly below about 0.91 (no sharp cut-off); inconclusive means no clear call, values can overlap the other calls; inactive means mostly above about 0.92. Some of the results follow.

Experiment: chemical genetic growth profiling, strain panel (AID 1159580);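 further: tested at 20 µM; growth read once vehicle control cultures reached saturation at 30 °C; 1 = growth at the plate median or of vehicle wells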
Conditions: growth OD
[1] = S. cerevisiae deletion strains, locus YDL101C, strain DUN1, stronger effect = lower value
[2] = S. cerevisiae deletion strains, locus YHR030C, strain SLT2, stronger effect = lower value
[3] = S. cerevisiae deletion strains, locus YHR079C, strain IRE1, stronger effect = lower value
[4] = S. cerevisiae deletion strains, locus YJL095W, strain BCK1, stronger effect = lower value
[5] = S. cerevisiae deletion strains, locus YJR066W, strain TOR1, stronger effect = lower value
[6] = S. cerevisiae deletion strains, locus YLR113W, strain HOG1, stronger effect = lower value
[7] = S. cerevisiae deletion strains, locus YNL183C, strain NPR1, stronger effect = lower value
[8] = S. cerevisiae deletion strains, locus YOR231W, strain MKK1, stronger effect = lower value
[9] = S. cerevisiae deletion strains, locus YPL256C, strain CLN2, stronger effect = lower value
[10] = S. cerevisiae deletion strains, locus YDR150W, strain NUM1, stronger effect = lower value
[11] = S. cerevisiae deletion strains, locus YGR078C, strain PAC10, stronger effect = lower value
[12] = S. cerevisiae deletion strains, locus YJR075W, strain HOC1, stronger effect = lower value
[13] = S. cerevisiae deletion strains, locus YNL153C, strain GIM3, stronger effect = lower value
[14] = S. cerevisiae deletion strains, locus YNL322C, strain KRE1, stronger effect = lower value
[15] = S. cerevisiae deletion strains, locus YPL055C, strain LGE1, stronger effect = lower value
[16] = S. cerevisiae deletion strains, locus YPL241C, strain CIN2, stronger effect = lower value

Measured: normalized growth

Cc1c(C(=O)Sc2ccc(F)cc2F)sc2nc(C(F)(F)F)nn12
active: S. cerevisiae deletion strains, locus YAR019C, strain CDC15, stronger effect = lower value 0.0973 | S. cerevisiae deletion strains, locus YBL105C, strain PKC1, stronger effect = lower value 0.0839 | S. cerevisiae deletion strains, locus YBR135W, strain CKS1, stronger effect = lower value 0.105 | S. cerevisiae deletion strains, locus YBR136W, strain MEC1, stronger effect = lower value 0.0954 | S. cerevisiae deletion strains, locus YBR160W, strain CDC28, stronger effect = lower value 0.0992 | S. cerevisiae deletion strains, locus YDL017W, strain CDC7, stronger effect = lower value 0.0838 | S. cerevisiae deletion strains, locus YDL028C, strain MPS1, stronger effect = lower value 0.38 | [1] 0.0962 | S. cerevisiae deletion strains, locus YDL108W, strain KIN28, stronger effect = lower value 0.105 | S. cerevisiae deletion strains, locus YDL132W, strain cdc53, stronger effect = lower value 0.0969 | S. cerevisiae deletion strains, locus YDL214C, strain PRR2, stronger effect = lower value 0.103 | S. cerevisiae deletion strains, locus YDR052C, strain DBF4, stronger effect = lower value 0.102 | S. cerevisiae deletion strains, locus YDR054C, strain cdc34, stronger effect = lower value 0.0939 | S. cerevisiae deletion strains, locus YDR226W, strain ADK1, stronger effect = lower value 0.105 | S. cerevisiae deletion strains, locus YDR477W, strain SNF1, stronger effect = lower value 0.107 | S. cerevisiae deletion strains, locus YER123W, strain YCK3, stronger effect = lower value 0.111 | S. cerevisiae deletion strains, locus YER133W, strain GLC7, stronger effect = lower value 0.106 | S. cerevisiae deletion strains, locus YFL009W, strain cdc4, stronger effect = lower value 0.102 | S. cerevisiae deletion strains, locus YFL029C, strain CAK1, stronger effect = lower value 0.101 | S. cerevisiae deletion strains, locus YFR003C, strain YPI1, stronger effect = lower value 0.45 | S. cerevisiae deletion strains, locus YFR019W, strain FAB1, stronger effect = lower value 0.107 | S. cerevisiae deletion strains, locus YFR028C, strain CDC14, stronger effect = lower value 0.0976 | S. cerevisiae deletion strains, locus YGR040W, strain KSS1, stronger effect = lower value 0.0958 | S. cerevisiae deletion strains, locus YGR052W, strain FMP48, stronger effect = lower value 0.106 | S. cerevisiae deletion strains, locus YGR092W, strain DBF2, stronger effect = lower value 0.116 | [2] 0.103 | [3] 0.101 | S. cerevisiae deletion strains, locus YHR082C, strain KSP1, stronger effect = lower value 0.133 | S. cerevisiae deletion strains, locus YHR205W, strain SCH9, stronger effect = lower value 0.000493 | S. cerevisiae deletion strains, locus YIL147C, strain SLN1, stronger effect = lower value 0.488 | [4] 0.0913 | S. cerevisiae deletion strains, locus YJL128C, strain PBS2, stronger effect = lower value 0.0913 | S. cerevisiae deletion strains, locus YJL157C, strain FAR1, stronger effect = lower value 0.0866 | S. cerevisiae deletion strains, locus YJR016C, strain ILV3, stronger effect = lower value 0.0901 | S. cerevisiae deletion strains, locus YJR066W, strain TOR1 (second series), stronger effect = lower value 0.0917 | [5] 0.122 | S. cerevisiae deletion strains, locus YKL048C, strain ELM1, stronger effect = lower value 0.131 | S. cerevisiae deletion strains, locus YKL067W, strain YNK1, stronger effect = lower value 0.108 | S. cerevisiae deletion strains, locus YKL101W, strain HSL1, stronger effect = lower value 0.0974 | S. cerevisiae deletion strains, locus YKL193C, strain SDS22, stronger effect = lower value 0.101 | S. cerevisiae deletion strains, locus YKL203C, strain TOR2, stronger effect = lower value 0.103 | [6] 0.145 | S. cerevisiae deletion strains, locus YLR133W, strain CKI1, stronger effect = lower value 0.0966 | S. cerevisiae deletion strains, locus YLR403W, strain SFP1, stronger effect = lower value -0.00147 | S. cerevisiae deletion strains, locus YML070W, strain DAK1, stronger effect = lower value 0.103 | S. cerevisiae deletion strains, locus YMR001C, strain CDC5, stronger effect = lower value 0.0979 | S. cerevisiae deletion strains, locus YMR205C, strain PFK2 (second series), stronger effect = lower value 0.101 | S. cerevisiae deletion strains, locus YMR277W, strain FCP1, stronger effect = lower value 0.1 | S. cerevisiae deletion strains, locus YNL006W, strain LST8, stronger effect = lower value 0.0889 | S. cerevisiae deletion strains, locus YNL020C, strain ARK1, stronger effect = lower value 0.0935 | S. cerevisiae deletion strains, locus YNL161W, strain CBK1, stronger effect = lower value 0.0956 | [7] 0.104 | S. cerevisiae deletion strains, locus YNL207W, strain RIO2, stronger effect = lower value 0.214 | S. cerevisiae deletion strains, locus YNL222W, strain SSU72, stronger effect = lower value 0.102 | S. cerevisiae deletion strains, locus YNL307C, strain MCK1 (second series), stronger effect = lower value 0.105 | S. cerevisiae deletion strains, locus YOL078W, strain AVO1, stronger effect = lower value 0.101 | S. cerevisiae deletion strains, locus YOL136C, strain PFK27, stronger effect = lower value 0.0958 | S. cerevisiae deletion strains, locus YOR061W, strain CKA2, stronger effect = lower value 0.12 | S. cerevisiae deletion strains, locus YOR119C, strain RIO1, stronger effect = lower value 0.116 | [8] 0.103 | S. cerevisiae deletion strains, locus YOR329C, strain SCD5, stronger effect = lower value 0.0884 | S. cerevisiae deletion strains, locus YPL031C, strain PHO85, stronger effect = lower value 0.0971 | S. cerevisiae deletion strains, locus YPL153C, strain RAD53, stronger effect = lower value 0.102 | S. cerevisiae deletion strains, locus YPL204W, strain HRR25, stronger effect = lower value 0.111 | S. cerevisiae deletion strains, locus YPL209C, strain IPL1, stronger effect = lower value 0.0875 | [9] 0.124 | S. cerevisiae deletion strains, locus YPR025C, strain CCL1, stronger effect = lower value 0.0998 | S. cerevisiae deletion strains, locus YPR106W, strain ISR1, stronger effect = lower value 0.109 | S. cerevisiae deletion strains, locus YPR111W, strain DBF20, stronger effect = lower value 0.169 | S. cerevisiae deletion strains, strain NNK1, stronger effect = lower value 0.105 | S. cerevisiae deletion strains, strain TSCII, stronger effect = lower value 0.104

C=CC1(C)CC(=O)C2(O)C(C)(O1)C(OC(C)=O)C(O)C1C(C)(C)CCC(O)C12C (centres undefined)
inactive: S. cerevisiae deletion strains, locus YAL040C, strain CLN3, stronger effect = lower value 0.968 | S. cerevisiae deletion strains, locus YCL061C, strain MRC1 (second series), stronger effect = lower value 0.985 | [10] 1 | S. cerevisiae deletion strains, locus YDR363W, strain ESC2, stronger effect = lower value 0.969 | S. cerevisiae deletion strains, locus YER002W, strain NOP16, stronger effect = lower value 0.986 | [11] 0.996 | [12] 0.992 | [13] 1.02 | S. cerevisiae deletion strains, locus YNL175C, strain NOP13, stronger effect = lower value 1.02 | S. cerevisiae deletion strains, locus YNL197C, strain WHI3, stronger effect = lower value 0.994 | S. cerevisiae deletion strains, locus YNL224C, strain SQS1, stronger effect = lower value 0.99 | [14] 0.985 | S. cerevisiae deletion strains, locus YOR083W, strain WHI5 (second series), stronger effect = lower value 1.01 | [15] 0.994 | [16] 0.998

CSc1nc2ccccc2[nH]1
inactive: S. cerevisiae deletion strains, locus YAL013W, strain DEP1, stronger effect = lower value 0.987 | S. cerevisiae deletion strains, locus YBR229C, strain ROT2, stronger effect = lower value 0.996 | S. cerevisiae deletion strains, locus YCL061C, strain MRC1, stronger effect = lower value 0.992 | [1] 0.999 | S. cerevisiae deletion strains, locus YDL134C, strain PPH21, stronger effect = lower value 0.948 | [10] 1.02 | S. cerevisiae deletion strains, locus YEL061C, strain CIN8, stronger effect = lower value 0.936 | [11] 0.99 | [2] 1.03 | S. cerevisiae deletion strains, locus YHR087W, strain rtc3, stronger effect = lower value 0.969 | S. cerevisiae deletion strains, locus YJL187C, strain SWE1, stronger effect = lower value 0.973 | S. cerevisiae deletion strains, locus YJR043C, strain POL32, stronger effect = lower value 1 | [12] 0.956 | S. cerevisiae deletion strains, locus YKL190W, strain CNB1, stronger effect = lower value 0.984 | S. cerevisiae deletion strains, locus YLR039C, strain RIC1, stronger effect = lower value 1.01 | S. cerevisiae deletion strains, locus YLR058C, strain SHM2 (second series), stronger effect = lower value 0.983 | S. cerevisiae deletion strains, locus YLR085C, strain ARP6, stronger effect = lower value 0.895 | S. cerevisiae deletion strains, locus YLR262C, strain YPT6, stronger effect = lower value 1.01 | S. cerevisiae deletion strains, locus YML094W, strain GIM5, stronger effect = lower value 0.96 | S. cerevisiae deletion strains, locus YMR219W, strain ESC1, stronger effect = lower value 0.99 | S. cerevisiae deletion strains, locus YMR263W, strain SAP30, stronger effect = lower value 1.02 | S. cerevisiae deletion strains, locus YMR307W, strain GAS1, stronger effect = lower value 0.89 | [13] 1.02 | S. cerevisiae deletion strains, locus YNL298W, strain CLA4 (second series), stronger effect = lower value 0.95 | [14] 0.977 | S. cerevisiae deletion strains, locus YNR030W, strain Alg12, stronger effect = lower value 0.923 | [15] 1.03 | [16] 0.944 | S. cerevisiae deletion strains, locus YPR135W, strain CTF4, stronger effect = lower value 0.973 | S. cerevisiae strains, strain wild type, stronger effect = lower value 0.981

CSc1nc2cc(Oc3cccc(Cl)c3Cl)c(Cl)cc2[nH]1
active: [2] 0.11 | [3] 0.119 | [4] 0.114 | [5] 0.0117 | [6] 0.156 | [7] 0.000876 | [8] 0.125 | [9] 0.138
